Screening data as filed in PubChem BioAssay.
M1 antag: blocks the rat M1 muscarinic receptor response to acetylcholine | B-score at 10 µM | P08482 | 3.4% of 64,000 active | CHO-M1 cells, Fluo-4 calcium, ACh EC80 antagonist mode; stronger effect = lower value | AID 628;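 active = calcium fluorescence response, raw or row-and-column corrected B-score, differing from the plate sample mean either way at a set confidence level, mostly lower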
mHtt clearance: compounds clearing mutant huntingtin protein | HeLa Exon1htt(103Q)mCFP, aggregate imaging; zero = plate's median compound well | inhibition, % at 1.5 µM | 0.42% of 47,000 active | AID 853;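 active = inhibition of aggregate fluorescence above about 70%, also judged a hit by eye on the cell image, limit read from the data, passing the limit was not always enough; inconclusive = no rule stated for this call; inactive = not judged a hit on image review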;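 also: cells exposed to compound for three days before fixation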
D1 allo mod: D1 dopamine receptor (human) allosteric modulation; P21728; HEK293 D1, CRE-luciferase, dopamine EC30 potentiation; actives deviate in either direction; B-score at 10 µM; 5.9% of 58,000 active; AID 641;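 active = luminescence count or its row- and column-corrected plate score outside the 99.7% band of the plate's sample wells, on either side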
M1 ag: M1 muscarinic receptor agonism | CHO-M1 cells, Fluo-4 calcium fluorescence, agonist mode; stronger effect = higher value | B-score at 10 µM | 3% of 64,000 active;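 active = fluorescence rise, raw or as B-score row- and column-corrected plate score, outside the 99.7% band of its plate's samples, either direction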
WNV protease inh: inhibitors of West Nile virus NS2B-NS3 protease; WNV NS2B-NS3 protease, fluorogenic substrate Ex360/Em465; stronger effect = lower value; AID 577; z-score (concentration not given with the values); 0.18% of 65,000 active; in the data active = z-score below about -3
M1 ag confirm: rat M1 muscarinic agonism, confirmation. shares compounds with M1 ag. CHO-M1 cells, Fluo-4 calcium fluorescence, agonist mode; actives lie on both sides. fluorescence change (max-min) at 10 µM. 19% of 1,700 active;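 active = fluorescence change differs from the solvent-only DMSO control mean at a set confidence level in both duplicate runs; inconclusive = differs from solvent-only control mean in just one of two runs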;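 also: an EC20 dose of acetylcholine follows compound addition during the same imaging run; raw fluorescence intensity difference in instrument units with no normalization to controls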
M4 agonist ctr: counter-screen for M1 agonists: activity at rat M4 receptor | fluorescence change (max-min) at 10 µM | 9% of 1,700 active | shares compounds with M1 ag | CHO M4/Gqi5 cells, Fluo-4 calcium fluorescence, agonist mode; actives lie on both sides;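 active = fluorescence change differing from the plate's solvent-only control wells at 99.7% confidence in both duplicates, whether higher or lower; inconclusive = differs from solvent controls in only one of two duplicates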
Target sequence (P08485 whole entry, looked up): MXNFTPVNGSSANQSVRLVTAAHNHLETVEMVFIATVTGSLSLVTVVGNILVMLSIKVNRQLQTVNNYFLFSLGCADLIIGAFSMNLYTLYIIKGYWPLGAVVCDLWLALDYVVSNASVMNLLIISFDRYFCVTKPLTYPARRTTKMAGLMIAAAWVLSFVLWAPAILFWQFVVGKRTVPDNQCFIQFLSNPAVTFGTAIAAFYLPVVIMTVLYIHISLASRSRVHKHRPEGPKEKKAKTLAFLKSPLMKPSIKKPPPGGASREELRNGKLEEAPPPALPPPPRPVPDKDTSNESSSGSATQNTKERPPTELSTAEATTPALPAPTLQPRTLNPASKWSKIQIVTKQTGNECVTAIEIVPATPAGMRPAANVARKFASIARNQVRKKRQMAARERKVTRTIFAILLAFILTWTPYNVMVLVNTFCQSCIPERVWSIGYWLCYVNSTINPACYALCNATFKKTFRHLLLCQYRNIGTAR
An asterisk follows results filed as active; ? = inconclusive; . = no result given. Most compounds without a hit are left out; they make up all but 8.9% or so of the library.

SMILES | M1 antag | mHtt clearance | D1 allo mod | M1 ag | WNV protease inh | M1 ag confirm | M4 agonist ctr
O=S(=O)(NCc1ccc2c(c1)OCO2)c1cnc[nH]1 | -0.43 | -30 | 0.017 | -0.65 | 2.5 | . | .
CC1=C(C#N)C(=O)OC(C)(C)C1 | -1.2 | -34 | . | 15* | -8.2* | 39 | 33
Cc1ccc(S(=O)(=O)N2CCC(C(=O)N[C@@H](Cc3ccccc3)C(=O)O)CC2)cc1 | 0.27 | . | -0.17 | 1.6* | 1.5 | -6.8 | ?
COc1nc(Nc2ccc(C(C)C)cc2)nc(OC)n1 | . | -14 | . | . | . | . | .
CCCn1c(=O)c2ccccc2n2c(SCC(=O)NCc3cccs3)nnc12 | 0.038 | . | -2.1 | 0.9 | 0.73 | . | .
CCOC(=O)c1c(C)oc2c1c(C=NC1CCS(=O)(=O)C1)c(O)c1ccccc12 (stereo not given) | 0.36 | . | . | 0.0088 | 0.67 | . | .
O=C(CSc1ncnc2nc[nH]c12)NCCc1ccccc1 | 0.079 | 14 | -0.036 | -0.52 | 0.13 | . | .
CCN1C(=O)/C(=C2/SC(C)=C(C)N2CC)SC1=S | -1 | 8 | 0.59 | 3.2* | 1.6 | -5.1 | 20
O=C(CCCCCNc1nc(=S)[nH]c2ccccc12)N1CCN(c2ccccn2)CC1 | -1.6 | 15 | -0.0021 | 15* | -1.1 | -9 | -32
CC1=C(C(=O)Nc2ccc(Br)cc2)C(c2ccco2)NC(=O)N1 (stereo not given) | . | 4 | . | . | . | . | .
COCCn1c(-c2ccccc2F)n[nH]c1=S | -0.33 | -52 | -0.017 | 0.98 | 0.97 | . | .
Cc1ccc(-n2c(O)c(/C=N/n3cnnc3)c3ccccc3c2=O)cc1 | 0.14 | . | 0.065 | 26* | -0.31 | 121* | 54
CC(=O)c1c(C)[nH]c(C(=O)N2CCN(C(=O)c3ccco3)CC2)c1C | 0.19 | 32 | -0.58 | -0.14 | 1.1 | . | .
COc1ccc(Cl)c(NC(=O)NCCN2CCN(c3ccccc3)CC2)c1 | -0.43 | 50 | -3.8 | 2.3* | 0.05 | -28* | -59
CCc1c(C)nc2ncnn2c1N1CCCC(C(=O)NCc2ccco2)C1 (stereo not given) | -4.5* | . | 0.99 | 2.8* | -0.71 | ? | -42
O=C(CN1CCN(c2ccccn2)CC1)Nc1cc(C(F)(F)F)ccc1Cl | -0.3 | -5 | 0.48 | 0.21 | 1.8 | . | .
CC1=CC(C)(C)N2C(=O)C3(SCC(=O)N3c3ccc(O)cc3)c3cc(C)cc1c32 (stereo not given) | 0.55 | . | -0.019 | -1.2 | -1.4 | . | .
Oc1ccc(-c2nc3ccccn3c2NCc2ccc3c(c2)OCO3)cc1 | -2.6 | . | 0.21 | 4* | -0.15 | -4.7 | -23
CC(=O)Nc1cc2c(cc1C(C)=O)OCCO2 | 0.069 | 45 | 0.55 | -0.06 | 1.1 | . | .
Cc1nc(SCC(=O)NCc2ccco2)c2c(C)c(C)sc2n1 | 0.11 | 13 | 1.9 | 11* | 0.53 | -10 | -43
Cc1cc(C)nc(NS(=O)(=O)c2ccc(NC(=O)CCCN3C(=O)c4ccccc4C3=O)cc2)n1 | -0.71 | . | -0.5 | -0.52 | -0.21 | . | .
O=C1C2C3CCCC3=C3CCCC3C2C(=O)N1c1ccc(Cl)cc1 (stereo not given) | -0.9 | . | -0.49 | 4.2* | -0.31 | ? | -38
N#CCCCSc1nnc(-c2ccccn2)o1 | 0.26 | 17 | 0.15 | -0.65 | -0.19 | . | .
Cn1c(CC2C(=O)Nc3ccc(Br)cc32)nc2ccccc2c1=O (stereo not given) | -0.29 | 4 | -0.19 | 2* | -0.43 | ? | -23
CCOC(=O)C1CCN(C(c2cc3c(C)ccc(C)c3[nH]c2=O)c2nnnn2C2CCCCC2)CC1 (stereo not given) | 0.096 | -25 | -1.4 | 2.6* | 0.62 | -33* | -57
SMILES | M1 antag | mHtt clearance | D1 allo mod | M1 ag | WNV protease inh | M1 ag confirm | M4 agonist ctr
CC(C)Sc1oc(-c2ccco2)nc1S(=O)(=O)c1ccc(F)cc1 | -1.1 | . | 3.4 | -0.011 | -1.1 | . | .
CCn1cc(C(=O)NCCc2ccccc2)c(=O)c2cc(F)c(N3CCN(C)CC3)cc21 | -1.8 | . | . | 0.45 | -0.85 | . | .
Cc1nc2ccc(S(=O)(=O)NCC(=O)N3CCC(C)CC3)cc2s1 | 0.026 | -295 | -0.85 | -0.6 | -0.61 | . | .
Cc1sc2nc(CSc3nc4ccccc4c(=O)n3CCCN3CCOCC3)[nH]c(=O)c2c1C | -0.025 | . | 0.37 | 11* | 0.22 | -2.2 | -41
O=C(O)c1ccccc1S(=O)(=O)c1ccccc1CO | -0.0056 | . | -0.99 | 8* | -1.4 | -12 | -45
O=C(OCc1cc(Cl)ccc1OC(F)F)c1cc(S(=O)(=O)O)ccc1O | -1.1 | . | . | -1 | -0.01 | . | .
CC1CCc2nc(NC(=O)CN3CCN(c4ccccc4)CC3)sc2C1 (stereo not given) | -0.039 | -34 | 0.052 | -0.029 | 0.07 | . | .
Cc1ccc(C)c(NC(=O)c2ccccn2)c1 | 0.59 | 23 | -1.1 | 0.091 | -0.58 | . | .
O=C(NCCc1c[nH]c2ccccc12)c1cnc2sccn2c1=O | 1.1 | 50 | -0.42 | 3.2* | -1.3 | -14 | ?
Cc1c(NC(=O)CSC2=C(C#N)C(c3ccccc3F)CC(=O)N2)c(=O)n(-c2ccccc2)n1C (stereo not given) | 0.18 | 13 | -0.063 | 3.4* | 0.14 | -27 | ?
O=C(Nc1cccc2ccccc12)c1ccc(Cn2cc(Cl)cn2)cc1 | . | -25 | . | . | . | . | .
CCOC(=O)N1CCN(c2cc(NCCC(=O)O)c3c4c(onc24)-c2ccccc2C3=O)CC1 | 0.7 | . | 1.7 | 14* | -0.66 | -7.4 | -21
COC(=O)CSc1cc(SCC(=O)OC)c(C#N)c(SCC(=O)OC)c1 | -1.1 | -45 | -4.6* | 9.5* | -0.2 | -21 | -64*
COC(=O)c1ccc(OCC2c3cc(OC)c(OC)cc3CCN2C(=O)C2CC2)cc1 (stereo not given) | -0.099 | . | 0.45 | 8.7* | -0.16 | -32* | -47
C/C(=N/Oc1nc(C)cc(C)n1)c1ccc(F)cc1 | . | -17 | . | . | . | . | .
CN1C=CC2=C(C#N)C(N)C(C#N)(C#N)C(c3ccccc3)C2C1 (stereo not given) | -0.34 | -69 | -4.4 | 34* | 0.23 | 187* | 179*
CCN(c1ccccc1)S(=O)(=O)c1ccc(F)cc1C | -0.018 | -41 | 0.7 | 15* | -0.8 | ? | -57
CCOC(=O)Nc1ccc2c(c1)N(C(=O)CCN1CCN(C)CC1)c1ccccc1S2 | . | -3 | . | . | . | . | .
Cc1ccccc1OCC(=O)Nc1cccc(NC(=O)c2ccco2)c1 | 0.54 | . | -1.5 | 7* | 1.9 | ? | ?
COC(=O)Nc1ccc(OCc2ccccc2)cc1 | 0.19 | . | -0.51 | -0.24 | -0.15 | . | .
CCCCCCc1cc2cc(C(=O)NC)c(=N)oc2cc1O | -15* | 37 | . | 401* | 0.78 | 3193* | 2756*
CSc1nc2[nH]c3c(c2c2ncnn12)CCCC3 | -0.18 | . | . | 8.1* | 0.37 | ? | -68
CCOC(=O)N1CCN(C(c2ccc(C)cc2)c2sc3nc(C)nn3c2O)CC1 (stereo not given) | 0.23 | . | -0.055 | 1.3 | -1.1 | . | .
